# Measured values published in PubChem BioAssay (NCATS).
# Values joined by “and” are separate entries in the source; they are usually repeats but may differ in a detail not shown here. Equal values may be shown once. Inconclusive results are not listed. Entries that show only a call come without a potency. Active and inactive are the calls of the source. Calls come from the whole dose curve; as a rule, active = well fitted curve in the direction sought with a large enough effect; inconclusive = small, poorly fitted or top-dose-only effect, or another doubt; inactive = no such curve, though single readings can be large; an effect the other way counts as inactive or inconclusive.
# Test: Primary qHTS for inhibitors of nuclear receptor binding SET domain protein 2 (NSD2) in an isogenic RCH-ACV NSD2 p.E1099K mutant (9B) (AID 1645876)
# Details: RCH-ACV NSD2 E1099K (9B) viability, CellTiter-Glo, 72 h; series mostly up to 44.9 µM
# Note: nearly all actives have a fitted effect of over 70% in size.
# Potency is the fitted concentration of half-maximal effect.
row,Compound,Potency
1,CCC(=O)NCC[C@@H]1CCc2ccc3c(c21)CCO3,inactive
2,CN(C)CC[C@H](CSc1ccccc1)Nc1ccc(S(=O)(=O)NC(=O)c2ccc(N3CCN(Cc4ccccc4-c4ccc(Cl)cc4)CC3)cc2)cc1[N+](=O)[O-],4.17 µM (active)
3,N[C@@H](CC(=O)N1CCn2c(nnc2C(F)(F)F)C1)Cc1cc(F)c(F)cc1F,inactive
4,CC[C@@H]([C@H](C)O)n1ncn(-c2ccc(N3CCN(c4ccc(OCC5CO[C@@](Cn6cncn6)(c6ccc(F)cc6F)C5)cc4)CC3)cc2)c1=O (stereo partly specified),inactive
5,CN(C)c1ccccc1CN1CCCN(Cc2ccccc2N(C)C)C1c1ccncc1,14.8 µM (active)
6,Cc1ccc(S(=O)(=O)OCC(=O)Nc2ccc(C(=O)O)c(O)c2)cc1,inactive
7,O=C(O)Cc1cccc(OCCCN(Cc2cccc(C(F)(F)F)c2Cl)CC(c2ccccc2)c2ccccc2)c1,inactive
8,COC(=O)[C@H](c1ccccc1Cl)N1CCc2sccc2C1,inactive
9,CC1CNc2c(cccc2S(=O)(=O)N[C@@H](CCCN=C(N)N)C(=O)N2CC[C@@H](C)C[C@@H]2C(=O)O)C1 (stereo partly specified),inactive
10,COc1cc2c(cc1OC)CC(=O)N(CCCN(C)C[C@H]1Cc3cc(OC)c(OC)cc31)CC2,inactive
11,COc1ccc(-c2oc3c(CC=C(C)C)c(O)cc(O)c3c(=O)c2O)cc1,inactive
12,Cc1nc(NC(=O)N2CCC[C@@H]2C(N)=O)sc1-c1csc(C(C)(C)C)n1,7.31 µM (active)
13,O=c1cc(-c2ccc(O)c(O)c2)oc2cc(O)cc(O)c12,10.5 µM (active)
14,CC(C)C[C@@H](N)[C@H](O)C(=O)N[C@H](C(=O)N[C@H](C(=O)N[C@@H](CC(=O)O)C(=O)O)C(C)C)C(C)C,inactive
15,COc1cc2nccc(Oc3ccc(NC(=O)Nc4cc(C)on4)c(Cl)c3)c2cc1OC,649 nM (active) and 3.72 µM (active)
16,CN(C(Cc1ccc(OS(=O)(=O)c2cccc3cnccc23)cc1)C(=O)N1CCN(c2ccccc2)CC1)S(=O)(=O)c1cccc2cnccc12 (stereo unspecified),7.31 µM (active)
17,COc1cc([C@@H]2c3cc4c(cc3[C@@H](O[C@@H]3O[C@@H]5CO[C@@H](C)O[C@@H]5[C@H](O)[C@@H]3O)[C@H]3COC(=O)[C@H]23)OCO4)cc(OC)c1O,0.263 µM (active)

row,Compound,Potency
1,Cc1ccc2c(=O)c3cccc(CC(=O)O)c3oc2c1C,inactive
2,CCCCOCCOc1nc(-c2ccc(C(=O)O)c(F)c2)sc1C,inactive
3,NCc1c[nH]c(=S)n1[C@H]1CCc2c(F)cc(F)cc2C1,inactive
4,CCOC(=O)[C@@H](N)CCC(=O)N[C@@H](CSCc1ccccc1)C(=O)N[C@@H](C(=O)OCC)c1ccccc1,20.9 µM (active)
5,CCC(C)SSc1ncc[nH]1 (stereo unspecified),9.34 µM (active)
6,NC(=O)c1ccc(N(C(N)=O)c2c(F)cccc2F)nc1-c1ccc(F)cc1F,inactive
7,NC1(C(=O)N[C@@H](CCO)c2ccc(Cl)cc2)CCN(c2ncnc3[nH]ccc23)CC1,0.817 µM (active)
8,COc1cc2ncn(-c3cc(OCc4ccccc4S(C)(=O)=O)c(C#N)s3)c2cc1OC,inactive
9,CCC[C@H](N[C@@H](C)C(=O)N1[C@@H]2CCCC[C@H]2C[C@H]1C(=O)O)C(=O)OCC,inactive
10,O=C1CCCC(=O)C1C(=O)c1ccc(C(F)(F)F)cc1[N+](=O)[O-],inactive
11,CC[C@H](C=C[C@@H](C)[C@H]1CC[C@H]2[C@@H]3CC=C4C[C@@H](O)CC[C@]4(C)[C@@H]3CC[C@]12C)C(C)C,inactive
12,CC(=O)NCCC(=O)N[C@@H](CCC(N)=O)C(=O)N[C@@H](CO)C(=O)N[C@@H](CCC(N)=O)C(=O)N[C@@H](CCC(N)=O)C(=O)N[C@H](C(=O)N[C@@H](Cc1ccccc1)C(=O)N[C@]1(C)CCCCCCC=CCCC[C@@](C)(C(=O)N[C@@H](CCC(N)=O)C(=O)N[C@@H](CC(N)=O)C(N)=O)NC(=O)[C@H](CC(C)C)NC(=O)[C@H](CC(C)C)NC(=O)[C@@H](CCCNC(=N)N)NC(=O)[C@H](Cc2c[nH]c3ccccc23)NC(=O)[C@H](CC(C)C)NC(=O)[C@H](CC(N)=O)NC1=O)[C@H](C)O,inactive
13,CC[C@H](C)n1cc(C)c2c(C(=O)NCc3c(C)cc(C)[nH]c3=O)cc(-c3ccc(N4CCNCC4)nc3)cc21,18.6 µM (active)
14,OC1CCC(Nc2ncc3nc(Nc4c(F)cc(F)cc4F)n([C@@H]4CCOC4)c3n2)CC1 (stereo partly specified),inactive
15,COc1c(C)cnc(Cn2cnc3c(Cl)nc(N)nc32)c1C,0.235 µM (active)
16,CCOC(=O)c1c(CSc2ccccc2)n(C)c2cc(Br)c(O)c(CN(C)C)c12,18.6 µM (active)

# Test: Primary qHTS for inhibitors of nuclear receptor binding SET domain protein 2 (NSD2) in an RCH-ACV wild type WT cells (2C) (AID 1645877)
# Details: RCH-ACV (leukaemia line) NSD2 WT (2C) viability, CellTiter-Glo, 72 h; series mostly up to 44.9 µM
row,Compound,Potency
1,Cc1ccc2c(c1)C(=O)[C@]1(O)CCN(c3ccccc3)C1=N2,23 µM (active)
2,COc1cc(F)c(C(C)C)cc1-c1ccc(C(F)(F)F)cc1CN1C(=O)O[C@H](c2cc(C(F)(F)F)cc(C(F)(F)F)c2)[C@@H]1C,inactive
3,CCCCCCCCCCCCCCCC(=O)O[C@H]1[C@@H](O)[C@@H](O)[C@@H]([C@H](NC(=O)[C@@H]2C[C@@H](CCC)CN2C)[C@H](C)Cl)O[C@@H]1SC,inactive
4,CCC(=O)NCC[C@@H]1CCc2ccc3c(c21)CCO3,inactive
5,CN(C)CC[C@H](CSc1ccccc1)Nc1ccc(S(=O)(=O)NC(=O)c2ccc(N3CCN(Cc4ccccc4-c4ccc(Cl)cc4)CC3)cc2)cc1[N+](=O)[O-],2.63 µM (active)
6,N[C@@H](CC(=O)N1CCn2c(nnc2C(F)(F)F)C1)Cc1cc(F)c(F)cc1F,inactive
7,CC[C@@H]([C@H](C)O)n1ncn(-c2ccc(N3CCN(c4ccc(OCC5CO[C@@](Cn6cncn6)(c6ccc(F)cc6F)C5)cc4)CC3)cc2)c1=O (stereo partly specified),inactive
8,CN(C)c1ccccc1CN1CCCN(Cc2ccccc2N(C)C)C1c1ccncc1,10.5 µM (active)
9,Cc1ccc(S(=O)(=O)OCC(=O)Nc2ccc(C(=O)O)c(O)c2)cc1,inactive
10,O=C(O)Cc1cccc(OCCCN(Cc2cccc(C(F)(F)F)c2Cl)CC(c2ccccc2)c2ccccc2)c1,inactive
11,COC(=O)[C@H](c1ccccc1Cl)N1CCc2sccc2C1,inactive
12,CN1CCN(c2ncc(-c3cc(Cl)cc(Cl)c3Cl)c(N)n2)CC1,18.6 µM (active)
13,CC1CNc2c(cccc2S(=O)(=O)N[C@@H](CCCN=C(N)N)C(=O)N2CC[C@@H](C)C[C@@H]2C(=O)O)C1 (stereo partly specified),inactive
14,COc1cc2c(cc1OC)CC(=O)N(CCCN(C)C[C@H]1Cc3cc(OC)c(OC)cc31)CC2,inactive
15,COc1ccc(-c2oc3c(CC=C(C)C)c(O)cc(O)c3c(=O)c2O)cc1,inactive
16,Cc1nc(NC(=O)N2CCC[C@@H]2C(N)=O)sc1-c1csc(C(C)(C)C)n1,7.31 µM (active)
17,O=c1cc(-c2ccc(O)c(O)c2)oc2cc(O)cc(O)c12,9.34 µM (active)
18,CC(C)C[C@@H](N)[C@H](O)C(=O)N[C@H](C(=O)N[C@H](C(=O)N[C@@H](CC(=O)O)C(=O)O)C(C)C)C(C)C,inactive
19,COc1cc2nccc(Oc3ccc(NC(=O)Nc4cc(C)on4)c(Cl)c3)c2cc1OC,728 nM (active) and 4.17 µM (active)

row,Compound,Potency
1,CN(C(Cc1ccc(OS(=O)(=O)c2cccc3cnccc23)cc1)C(=O)N1CCN(c2ccccc2)CC1)S(=O)(=O)c1cccc2cnccc12 (stereo unspecified),6.51 µM (active)
2,COc1cc([C@@H]2c3cc4c(cc3[C@@H](O[C@@H]3O[C@@H]5CO[C@@H](C)O[C@@H]5[C@H](O)[C@@H]3O)[C@H]3COC(=O)[C@H]23)OCO4)cc(OC)c1O,0.235 µM (active)
3,Cc1ccc2c(=O)c3cccc(CC(=O)O)c3oc2c1C,inactive
4,CCCCOCCOc1nc(-c2ccc(C(=O)O)c(F)c2)sc1C,inactive
5,NCc1c[nH]c(=S)n1[C@H]1CCc2c(F)cc(F)cc2C1,inactive
6,CCOC(=O)[C@@H](N)CCC(=O)N[C@@H](CSCc1ccccc1)C(=O)N[C@@H](C(=O)OCC)c1ccccc1,16.6 µM (active)
7,CCC(C)SSc1ncc[nH]1 (stereo unspecified),8.33 µM (active)
8,NC(=O)c1ccc(N(C(N)=O)c2c(F)cccc2F)nc1-c1ccc(F)cc1F,inactive
9,NC1(C(=O)N[C@@H](CCO)c2ccc(Cl)cc2)CCN(c2ncnc3[nH]ccc23)CC1,2.35 µM (active)
10,COc1cc2ncn(-c3cc(OCc4ccccc4S(C)(=O)=O)c(C#N)s3)c2cc1OC,inactive
11,CCC[C@H](N[C@@H](C)C(=O)N1[C@@H]2CCCC[C@H]2C[C@H]1C(=O)O)C(=O)OCC,inactive
12,O=C1CCCC(=O)C1C(=O)c1ccc(C(F)(F)F)cc1[N+](=O)[O-],inactive
13,COc1cc2nccc(Oc3ccc(NC(=O)Nc4ccc(F)cc4F)c(F)c3)c2cc1OC,2.35 µM (active)
14,CC[C@H](C=C[C@@H](C)[C@H]1CC[C@H]2[C@@H]3CC=C4C[C@@H](O)CC[C@]4(C)[C@@H]3CC[C@]12C)C(C)C,inactive
15,CC(=O)NCCC(=O)N[C@@H](CCC(N)=O)C(=O)N[C@@H](CO)C(=O)N[C@@H](CCC(N)=O)C(=O)N[C@@H](CCC(N)=O)C(=O)N[C@H](C(=O)N[C@@H](Cc1ccccc1)C(=O)N[C@]1(C)CCCCCCC=CCCC[C@@](C)(C(=O)N[C@@H](CCC(N)=O)C(=O)N[C@@H](CC(N)=O)C(N)=O)NC(=O)[C@H](CC(C)C)NC(=O)[C@H](CC(C)C)NC(=O)[C@@H](CCCNC(=N)N)NC(=O)[C@H](Cc2c[nH]c3ccccc23)NC(=O)[C@H](CC(C)C)NC(=O)[C@H](CC(N)=O)NC1=O)[C@H](C)O,inactive
16,CC[C@H](C)n1cc(C)c2c(C(=O)NCc3c(C)cc(C)[nH]c3=O)cc(-c3ccc(N4CCNCC4)nc3)cc21,16.6 µM (active)
17,OC1CCC(Nc2ncc3nc(Nc4c(F)cc(F)cc4F)n([C@@H]4CCOC4)c3n2)CC1 (stereo partly specified),inactive
18,COc1c(C)cnc(Cn2cnc3c(Cl)nc(N)nc32)c1C,0.263 µM (active)
19,CCOC(=O)c1c(CSc2ccccc2)n(C)c2cc(Br)c(O)c(CN(C)C)c12,20.9 µM (active)
